These results are taken from PubChem BioAssay AID504766 (The Scripps Research Institute Molecular Screening Center, 2011).

Where “and” joins values, the source holds several entries; their conditions need not be identical. Equal values may be shown once. Screen size: about 340,000 compounds; about 3,400 (1%) were called active.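 The calls were made as follows: active = inhibition above the mean over all tested compounds plus 3 SD (cut at about 4.2% in these data); inactive = the rest.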 What follows is part of a selection rich in actives, with near analogues and random picks from the rest. Some compounds were tested as several samples or in several runs, with calls that do not always agree.

Nuclear receptor subfamily 0 group B member 1 (Homo sapiens), sequence (P51843 207-470 limits assumed): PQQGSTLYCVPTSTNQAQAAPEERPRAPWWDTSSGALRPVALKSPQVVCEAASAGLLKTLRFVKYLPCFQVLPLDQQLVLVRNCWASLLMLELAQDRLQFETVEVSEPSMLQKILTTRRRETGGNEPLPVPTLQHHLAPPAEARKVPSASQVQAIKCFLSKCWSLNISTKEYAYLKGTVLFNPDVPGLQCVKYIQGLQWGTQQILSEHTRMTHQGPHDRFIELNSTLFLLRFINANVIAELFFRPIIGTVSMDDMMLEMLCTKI

The experiment addresses Nuclear receptor subfamily 0 group B member 1 (Homo sapiens) (UniProt P51843). The experiment can be described thus: DAX1 (NR0B1) inhibitors, primary screen, cell-based, HEK293, Gal4-DAX1, luciferase luminescence (AID 504766).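 Also: 0% = DAX1-transfected cells with DMSO and 100% = empty-vector control cells with DMSO; inhibition shows as a rise in luminescence from relieved DAX1 repression.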 Particulars: HEK293 Gal4-DAX1 luciferase reporter, at 6.75 µM, stronger effect = higher value.
For `O=C(CSc1nnc(SCc2ccc(F)cc2)s1)Nc1ccc(C(=O)O)cc1`, the inhibition was -0.63% (inactive).

As to `Cn1c(=O)n(C)c2cc(/C=N/NC(=O)c3cccc(Br)c3)ccc21`, the inhibition is -2.01% (inactive).

`O=C(OCc1cn([C@H]2C[C@H](c3ccccc3)N(C(=O)c3cccs3)C[C@@H]2O)nn1)c1ccccc1`: the inhibition is -0.83% (inactive).

As to `Nc1nnc(SCC(=O)Nc2ccc3nc(SCC(=O)Nc4ccccc4)sc3c2)s1`, the inhibition was -3.13% (inactive).

On to `O=C(Nc1cccc(C(=O)O)c1)/C(=C\c1ccccc1)NC(=O)c1ccc(Br)o1`, for which the inhibition is 1.84% (inactive).

With `COc1ccc(S(=O)(=O)N(C)C)cc1NC(=O)COC(=O)c1n[nH]c2ccccc12`, the inhibition is -0.33% (inactive).

Regarding `O=C(NCc1nnnn1-c1ccc(Cl)cc1)c1ccc([N+](=O)[O-])o1`, the inhibition was 0% (inactive).

As to `NC(=O)C1(Nc2ccccc2Cl)CCCC1`, the inhibition is 4.62% (active).

On to `C(=N\Nc1ccc2ccccc2n1)/c1ccc2c(c1)OCO2`, for which the inhibition is -2.05% (inactive).

With `C[C@@H]1CN([C@@H](C)CO)C(=O)c2cc(Br)cnc2O[C@H]1CN(C)Cc1ccc(-c2ccccc2)cc1`, the inhibition was 0% (inactive).

Take `N#CCCN1CCN(S(=O)(=O)c2ccc(S(=O)(=O)N3CCCC3)cc2)CC1`: the inhibition was 2.37% (inactive).

In the case of `O=C1[C@H]2[C@@H](c3ccc(C(F)(F)F)cc3)N[C@]3(CCCN(Cc4ccc(Cl)cc4)C3=O)[C@H]2C(=O)N1Cc1ccccc1`, the inhibition was -0.84% (inactive).

Regarding `COc1ccc(S(=O)(=O)N2CCN(CC(=O)N3CCNC3=O)CC2)cc1OC`, the inhibition was 0.75% (inactive).

For `COc1ccc(-n2nc(C(=O)NCC(=O)N3CCC(C(N)=O)CC3)c3ccccc3c2=O)cc1OC`, the inhibition was 5.14% (active).

Consider `COc1ccc(-c2nnc(-c3ccc4ccccc4c3)o2)cc1`, for which the inhibition was 0.71% (inactive).

Regarding `CCn1c(COc2ccccc2)nnc1SCC(=O)Nc1ccc2c(c1)OCCO2`, the inhibition is -0.24% (inactive).

Take `Cc1ccc(/C(N)=N/OC(=O)COc2ccc(Cl)c(C)c2)cc1`: the inhibition is -0.49% (inactive).

Consider `Brc1ccc(C2CC(c3ccccc3)=Nc3ccccc3N2)cc1` (configuration not stated), for which the inhibition is 4.28% (active).

On to `O[C@H]1C[C@H](c2ccc(Cl)cc2)N(Cc2cccs2)C[C@@H]1n1cc(C2CC2)nn1`, for which the inhibition was 0.67% (inactive).

Consider `CSc1ncnc2c1ncn2CCCNCc1ccco1`, for which the inhibition is 0.14% (inactive).

For the compound `CC1(C)CC(=O)C(C2c3ccccc3S(=O)(=O)c3ccccc32)C(=O)C1`, the inhibition was 5.54% (active).

For the compound `O=S1(=O)CCN(C2CCCCCCCCCCC2)CC1`, the inhibition is -0.26% (inactive).

With `Cc1ccnc(SC2CC(=O)N(c3ccccc3)C2=O)n1` (configuration not stated), the inhibition is 2.33% (inactive).

`C[C@H]1Cn2cnc(C(=O)N[C@H](C)c3ccccc3)c2C(=O)N1`: the inhibition is 1.52% (inactive).

`O=C(CN1CCCC1)Nc1sc2c(c1C(=O)Nc1ccccc1)CCCC2`: the inhibition was 1.85% (inactive).

In the case of `N#CC1(Nc2ccc3c4c(cccc24)CC3)CCCCC1`, the inhibition was -0.16% (inactive).

On to `CC(=O)Nc1cccc(C(=O)OCN2C(=O)c3ccccc3C2=O)c1`, for which the inhibition was 0.92% (inactive).

As to `C[C@H](CO)N1C[C@H](C)[C@@H](CN(C)C(=O)C2CCCCC2)OCc2cnnn2CCCC1=O`, the inhibition was 0.86% (inactive).

For the compound `CCOC(=O)c1cc2c(nc1NC(=S)Nc1ccccc1)CC(C)(CC)OC2` (configuration not stated), the inhibition is 0.77% (inactive).

Regarding `COc1ccc(C(=O)NNC(=O)c2cnccn2)cc1[N+](=O)[O-]`, the inhibition was 1.76% (inactive).

As for `CC1=C(C(=O)N(C)C)CC(CC(=O)NCCc2ccccn2)C(=O)N1CCC1=CCCCC1` (configuration not stated), the inhibition was 1.44% (inactive).

For the compound `Cc1cc(C(F)(F)F)c(C#N)c(SCC(=O)NC2CC2)n1`, the inhibition is -0.39% (inactive).

Turning to `CCCCOC(=O)c1[nH]c(C)c(C(=O)OC)c1C`, the inhibition is 2.23% (inactive).

Consider `Cc1cccc(S(=O)(=O)N(C)C[C@H]2OCc3cnnn3CCCC(=O)N([C@@H](C)CO)C[C@H]2C)c1`, for which the inhibition is 2.68% (inactive).

Turning to `CCc1cccc(CC)c1N1C(=O)CC(Sc2ccccc2N)C1=O` (configuration not stated), the inhibition was 2.47% (inactive).

With `Cc1cc(C)n(-c2nc(O)cc(=O)[nH]2)n1`, the inhibition was 4.76% (active).

On to `CC(=O)NC(Cc1c[nH]c2ccccc12)C(=O)NCCc1ccccc1` (configuration not stated), for which the inhibition was 3.45% (inactive).

Take `O=C(CC12CC3CC(CC(C3)C1)C2)NCc1ccco1`: the inhibition was -0.86% (inactive).

Turning to `COc1ccc(NC(=S)NCCNC(C)=O)cc1`, the inhibition was 4.78% (active).

Regarding `CC(=O)NC(Cc1c[nH]c2ccccc12)C(=O)O` (configuration not stated), the inhibition was 9.87% (active).

As for `Cn1c(=O)c([N+](=O)[O-])c(Oc2ccccc2)c2ccccc21`, the inhibition is 1.91% (inactive).

For the compound `NC(=O)C1CCCN(CC(=O)N2CCN(c3ccccc3)CC2)C1` (configuration not stated), the inhibition is 6.46% (active).

Consider `COc1ccc(N2CCN(C(=O)C3CCN(S(=O)(=O)c4ccc(C)cc4)CC3)CC2)cc1`, for which the inhibition is 7.45% (active).

Take `COc1ccc(C(=O)OCC(=O)c2cc(C)n(CC3CCCO3)c2C)cc1[N+](=O)[O-]` (configuration not stated): the inhibition is 0.28% (inactive).

With `Cc1cccc(NC(=O)C(C)SCc2ccccc2)c1` (configuration not stated), the inhibition is -1.2% (inactive).

Turning to `CC(C)C(=O)N1CCN(CCN=CC2=C(O)CC(c3ccco3)CC2=O)CC1` (configuration not stated), the inhibition is 5.43% (active) and 1.58% (inactive).

In the case of `O=S(=O)(Nc1ccc(-n2cnnn2)cc1)c1ccc(Cl)cc1`, the inhibition was 0.55% (inactive).

Regarding `O=C(Nc1ncccc1O)c1ccc(S(=O)(=O)N2CCCC2)cc1`, the inhibition is 2.95% (inactive).

Consider `CNC(=O)C[C@H]1C(=O)N(Cc2ccccc2)C[C@@H]1CSC`, for which the inhibition was 0.53% (inactive).

On to `CCN(CC)C(=O)C(=O)Nc1cccc(Br)c1`, for which the inhibition is 1.59% (inactive).

On to `CC1C(=O)N(Cc2cn(CC3CCCCC3)nn2)CCS(=O)(=O)N1Cc1ccc(-c2cccc(N(C)C)c2)cc1` (configuration not stated), for which the inhibition was 0.14% (inactive).

Turning to `CCN(CC)C(=O)CSc1ncnc2c1cnn2-c1ccccc1`, the inhibition was 0.89% (inactive).

For `CCCCN1C(=O)C(CC(=O)NCc2cccs2)CC(C(=O)N2CCOCC2)=C1C` (configuration not stated), the inhibition was 1.03% (inactive).

Turning to `COc1ccc(-c2noc(CCC(=O)N3CCN(c4cccc(C)c4)CC3)n2)cc1`, the inhibition was 0.39% (inactive).

`c1ccc(-c2c[nH]c(-c3ccccc3)c2)cc1`: the inhibition was 4.28% (active).

Consider `CC(C)C1CCN(C(=O)C2CCC(=O)N(C3CCCCCC3)C2)CC1` (configuration not stated), for which the inhibition is 1.56% (inactive).

In the case of `Cc1cc(NC(=O)c2cc3ccccc3o2)no1`, the inhibition is 0.08% (inactive).

What is called inhibition is the relative decrease from the control value, in per cent.
